This is an account of results in PMC3315485, “Probing the Informational and Regulatory Plasticity of a Transcription Factor DNA–Binding Domain”.

Experiment in all cases: MITOMI; MITOMI, 295 K (22 C); buffer, salt and pH not stated in the material; high values mean tight binding
Common to all, as to settings: protein: ivt; label: fluorescent; dsDNA, one strand shown

The target of one experiment is T1, MarA RQR (Escherichia coli, UniProt P0ACH5 1-127, W40R).
T1 sequence: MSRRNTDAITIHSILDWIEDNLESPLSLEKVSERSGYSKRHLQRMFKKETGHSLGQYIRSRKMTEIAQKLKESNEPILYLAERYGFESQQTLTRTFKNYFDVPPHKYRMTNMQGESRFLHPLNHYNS
The procedure, abridged:
(§1)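 Association constants were determined by MITOMI and are expressed for each site relative to the site with the highest affinity for the same protein variant. The MarA protein variants were made with the RTS E. coli HY kit by in vitro transcription and translation and labelled through addition of tRNA-lys-bodipy-fl. Testing covered 64 synthesized mar binding site variants, with fluorescence read on Genepix at 295K.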

For another experiment, the target named is T2, MarA RTR (Escherichia coli, UniProt P0ACH5 1-127, W40R;Q43T).
T2 sequence: T1 sequence with Q43T
In a few lines: as §1

A further experiment deals with T3, MarA SAR (Escherichia coli, UniProt P0ACH5 1-127, W40S;Q43A).
T3 sequence: T1 sequence with R40S, Q43A
In a few lines:
as §1

A further experiment concerns the target T4, MarA TRR (Escherichia coli, UniProt P0ACH5 1-127, W40T;Q43R).
T4 sequence: T1 sequence with R40T, Q43R
The procedure, abridged: as §1

Changes are numbered by the printed parent chain.

For ATGTTCCGTTTTGCTAAAT, the binding signal with MarA RQR is 0.16 Ka relative to the best site of the variant; in the experiment with MarA RTR it was 0.207 Ka relative to the best site of the variant; with MarA SAR, 0.254 Ka relative to the best site of the variant; with MarA TRR, 0.449 Ka relative to the best site of the variant.
